PubChem BioAssay AID1159580 (chemical genetic matrix, 2015)
Among all 5,500 compounds or so, about 2,000 (36%) were called active. About 18% were inconclusive and are not listed. The list shows a part of the results. Unmarked numbers belong to inactive results. Cut-off read from the data, not from the text of the source: active = normalized growth mostly below about 0.91 (no sharp cut-off); inconclusive = no clear call, values can overlap the other calls; inactive = mostly above about 0.92.

Experiment: chemical genetic growth profiling, strain panel (AID 1159580);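 note: tested at 20 µM; growth read once vehicle control cultures reached saturation at 30 °C; 1 = growth at the plate median or of vehicle wells; lower values mean less growth of the strain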
Settings: S. cerevisiae deletion strains, growth OD

## C[C@]12CCC(=O)C=C1CC[C@@H]1[C@@H]2[C@@H](O)C[C@@]2(C)[C@H]1CC[C@]2(O)C(=O)COC(=O)CCC(=O)O
Locus YAL040C, strain CLN3, hits give low values
  normalized growth: 1.11 [resistant] (active)
Locus YCL061C, strain MRC1 (second series), hits give low values
  normalized growth: 1
Locus YDR363W, strain ESC2, hits give low values
  normalized growth: 1
Locus YER002W, strain NOP16, hits give low values
  normalized growth: 0.982
Locus YGR078C, strain PAC10, hits give low values
  normalized growth: 1.01
Locus YNL175C, strain NOP13, hits give low values
  normalized growth: 1.01
Locus YNL197C, strain WHI3, hits give low values
  normalized growth: 1.01
Locus YNL224C, strain SQS1, hits give low values
  normalized growth: 0.994
Locus YNL322C, strain KRE1, hits give low values
  normalized growth: 0.996
Locus YOR083W, strain WHI5 (second series), hits give low values
  normalized growth: 0.972
Locus YPL241C, strain CIN2, hits give low values
  normalized growth: 0.999
